Data taken from the OligoGym collection.

The sequences below were run against GPX1 (assay: pooled miR-30 sensor sort-seq; sequence = guide strand). Settings: shRNA.
Note: reference of the scale not given here.

Row | Sequence | sensor-assay potency score (higher = more potent)
1 | TTCCAGGCAACATCGTTGCGAC | -1
2 | AACATCGTTGCGACACACCGGA | -0.00294
3 | TAGGTTTAGAGGAAACACCCTC | -0.561
4 | ATTCAGAATCTCTTCGTTCTTG | 0.126
5 | TTCAGAATCTCTTCGTTCTTGG | 0.596
6 | TTCATCTGGGTGTAGTCCCGGA | -0.32
7 | TTTTCTATGAGTCACCGGGATT | -1.88
8 | AATCTCTTCGTTCTTGGCGTTC | -1.08
9 | ACATCGTTGCGACACACCGGAG | -1.77
10 | TTCGTTCTTGGCGTTCTCCTGA | 0.781
11 | ATTCTCGATAAGTAGTACCTTG | -0.704
12 | TTGGGGTCGGTCATAAGCGCGG | -1.09

Each sequence was assayed against GPX2 in the same assay as above. Settings: shRNA.

Row | Sequence | sensor-assay potency score (higher = more potent)
13 | TTGAAATCTACCTTCTCCCCAT | 0.588
14 | TTTTGGACAAGGGTGAAGGTGG | -0.672
15 | TTGAGCTGGGTGAAGTCCCGGG | -0.183
16 | TTGATGGTTGGGAAGGTGCGGC | -0.796
17 | TATGAGGAACTTCTCAAAGTTC | -1.27
18 | TCACATTTTTGGACAAGGGTGA | 0.0993
19 | TATTGGTCTCTTCTAGCAGAGT | -1.55
